Test results reported in PubChem BioAssay (Tox21).
Results filed as inconclusive are left out. Active and inactive are the calls of the source. Unless noted, the call rests on the fitted dose curve; in most records, active means well fitted curve in the direction sought with a large enough effect in the repeat runs; inconclusive means weak or mixed curves; inactive means no such curve, though single readings can be large; an effect the other way counts as inactive or inconclusive.

Columns and labels:
[1] = qHTS assay to identify small molecule agonists of the NFkB signaling pathway (AID 1159509; active means well fitted curve in the direction sought with a large enough effect in the signal ratio in the repeat runs, not every such curve was filed as active; the % refers to the signal ratio; further: series mostly up to about 61 µM)
How it was run: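 Readout: FRET fluorescence, 405 nm excitation, 460/530 nm emission; beta-lactamase expression disrupts FRET. Cells: ME-180 stably carrying NF-kB-driven bla reporter. Compound exposure 5 hr, 37 C, 5% CO2.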

[2] = qHTS assay to identify small molecule agonists of the NFkB signaling pathway - cell viability counter screen (AID 1159515; calls by dose curve; further: series mostly up to about 61 µM; nearly all actives have a fitted effect of over 55% in size)
How it was run: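 Tox21 library compounds were tested for cytotoxicity against NFkB-bla ME-180 cells during a 5 hr exposure at 37 C. CellTiter-Glo luminescence served as the viability read-out.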

[3] = qHTS assay to identify small molecule agonists of the endoplasmic reticulum stress response signaling pathway - cell viability counter screen (AID 1159517; calls by dose curve; further: series mostly up to about 61 µM; nearly all actives have a fitted effect of over 50% in size)
How it was run: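 Steps: seed 1,500 ESRE-bla HeLa cells per well; incubate overnight at 37 C, 5% CO2; add compounds in DMSO for 5 hr; run FRET substrate 2 hr RT; add CellTiter-Glo, wait 30 min, read luminescence.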

[4] = qHTS assay to identify small molecule antagonists of the retinoid-related orphan receptor gamma (ROR-gamma) signaling pathway - cell viability counter screen (AID 1159520); further: nearly all actives have a fitted effect of over 50% in size
How it was run: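 Tet-on ROR gamma CHO cells were given compounds for 2 hr, then doxycycline hyclate at 1 uM final, and incubated 16 hr at 37 C. Viability was measured as ATP content by CellTiter-Glo luminescence.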

[5] = target: Nuclear receptor ROR-gamma (Homo sapiens) (UniProt P51449); assay: qHTS assay to identify small molecule antagonists of the retinoid-related orphan receptor gamma (ROR-gamma) signaling pathway (AID 1159521; further: nearly all actives have a fitted effect of over 50% in size; further: potency means the concentration at half of the fitted maximal effect)
How it was run: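 Cells were plated, rested 4 h at 37 C, exposed to compounds for 2 h, then given 1 uM final doxycycline hyclate to induce RORγ expression. After 16 h, ONE-Glo luminescence from the ROR response element reporter was measured.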

[6] = qHTS assay to identify small molecule agonists of the AP-1 signaling pathway - cell viability counter screen (AID 1159525; calls by dose curve; further: nearly all actives have a fitted effect of over 55% in size)
How it was run: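 Same-well cytotoxicity counter screen of the Tox21 10K library in ME-180 cells. The readout is ATP-dependent luminescence after 5 h compound treatment. Data are normalised to DMSO and tetra n-octyl ammonium bromide controls.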

[7] = qHTS assay to identify small molecule agonists of the AP-1 signaling pathway (AID 1159526; calls by dose curve)
[8] = target: Retinoic acid receptor RXR-alpha (Homo sapiens) (UniProt P19793); assay: qHTS assay to identify small molecule agonists of the RXR signaling pathway (AID 1159527; calls by dose curve; further: nearly all actives have a fitted effect of over 35% in size; further: potency means the concentration at half of the fitted maximal effect)
How it was run: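 Cells plated at 2,000/well, rested 5 hr at 37 C, pin-dosed with DMSO compound solutions, incubated 16 hr, then loaded with B/G FRET substrate for 2 hr at RT before dual-emission fluorescence reading.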

[9] = qHTS assay to identify small molecule agonists of the RXR signaling pathway - cell viability counter screen (AID 1159529); further: nearly all actives have a fitted effect of over 50% in size; further: potency means the concentration at half of the fitted maximal effect
How it was run: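 Steps: seed RXR-alpha-UAS-bla HEK 293T cells in assay medium containing 2% charcoal-stripped FBS; incubate 5 hr; add compounds in DMSO; incubate 16 hr at 37 C; after the bla read, add CellTiter-Glo and read luminescence at 30 min.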

[10] = qHTS assay to identify small molecule antagonists of the retinoid acid receptor (RAR) signaling pathway - cell viability counter screen (AID 1159551); further: nearly all actives have a fitted effect of over 35% in size
How it was run: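 In this counter screen, the RARE-luciferase line C3RL4 was exposed for 6 h at 37 C and 5% CO2 to compounds with retinol at 1 uM final. Cellular ATP, read by luminescence, served as the viability measure.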

[11] = qHTS assay to identify small molecule antagonists of the retinoic acid receptor (RAR) signaling pathway (AID 1159552; further: nearly all actives have a fitted effect of over 50% in size; further: potency means the concentration at half of the fitted maximal effect)
How it was run: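 Retinol at 1 uM final stimulated RARE-luciferase expression in C3RL4 cells exposed to test compounds for 6 hr at 37 C. Reduced luminescence, read 30 min after detection reagent, indicated pathway antagonism.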

[12] = qHTS assay to identify small molecule agonists of the retinoic acid receptor (RAR) signaling pathway (AID 1159553)
How it was run: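 In this cell-based screen, 1,000 C3RL4 cells per well were cultured overnight, dosed with test chemicals in DMSO for 6 hr, and assessed for RARE luciferase luminescence.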

[13] = qHTS assay to identify small molecule antagonists of the estrogen related receptor (ERR) signaling pathway from Tox21 library - cell viability counter screen (AID 1224834); further: nearly all actives have a fitted effect of over 30% in size; further: potency means the concentration at half of the fitted maximal effect
How it was run: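 Counter screen run in ERR cells (2,000 cells/well): cells pre-incubated 6 h, then treated with compounds for 17.5 h at 37 C. Fluorescence was read 30 min after CellTiter-Fluor addition.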

[14] = qHTS assay to identify small molecule antagonists of the vitamin D receptor (VDR) signaling pathway - cell viability counter screen (AID 743225); further: nearly all actives have a fitted effect of over 50% in size; further: potency means the concentration at half of the fitted maximal effect
How it was run: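 HEK293T VDR-bla; cpd + 1a,25-(OH)2D3 3 nM final, 16 h 37C/5% CO2; B/G FRET substrate 2 h RT; then CellTiter-Glo 30 min RT, luminescence.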

[15] = qHTS assay to identify small molecule agonists of the endoplasmic reticulum stress response signaling pathway (AID 1159516; active means well fitted activation curve with a large enough effect in the signal ratio in the repeat runs, not every such curve was filed as active; the % refers to the signal ratio)
How it was run: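 Fluorescence at 460 and 530 nm (405 nm excitation) reports beta-lactamase from an ER stress response element in HeLa cells treated 5 hr at 37 C.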

Measured: Potency

Retinoic acid receptor RXR-alpha (Homo sapiens), sequence (P19793 whole entry, looked up): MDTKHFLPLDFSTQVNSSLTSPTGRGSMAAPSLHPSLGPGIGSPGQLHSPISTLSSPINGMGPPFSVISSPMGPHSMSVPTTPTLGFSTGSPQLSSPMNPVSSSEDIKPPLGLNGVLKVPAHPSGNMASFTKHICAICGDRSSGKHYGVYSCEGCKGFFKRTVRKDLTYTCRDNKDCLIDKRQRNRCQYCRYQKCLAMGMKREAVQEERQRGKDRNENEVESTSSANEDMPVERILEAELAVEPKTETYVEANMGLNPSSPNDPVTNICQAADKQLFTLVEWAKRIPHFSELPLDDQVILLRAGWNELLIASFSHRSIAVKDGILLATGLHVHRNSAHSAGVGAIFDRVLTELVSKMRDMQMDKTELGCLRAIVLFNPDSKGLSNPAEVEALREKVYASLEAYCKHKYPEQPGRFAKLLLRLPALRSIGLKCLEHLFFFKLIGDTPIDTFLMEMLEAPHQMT

CCOC(=O)c1c(N)sc2c1CCN(Cc1ccccc1)C2
not listed: [14] | [15]
inactive: all other assays above

COC(CC(C)CCCC(C)(C)O)OC (centres undefined)
not listed: [3] | [4] | [10]
inactive: all other assays above

Cc1cc([N+](=O)[O-])ccc1N
active: [13] 33.9 µM
not listed: [3] | [5] | [8]
inactive: all other assays above

CCNc1nc(N)nc(Cl)n1
active: [8] 5.49 µM | [11] 21.7 µM
not listed: [3] | [5]
inactive: all other assays above

Nc1c(Cl)cc(Cl)cc1[N+](=O)[O-]
not listed: [3] | [5] | [11]
inactive: all other assays above

CC1CCCC(=O)C1=O (centres undefined)
not listed: [15]
inactive: all other assays above

CCN(CC)C(=O)/C(C#N)=C/c1cc(O)c(O)c([N+](=O)[O-])c1
active: [13] 26.6 µM
not listed: [3] | [5] | [8] | [12]
inactive: all other assays above

CCCOC(=O)c1c(Cl)c(Cl)c(Cl)c(Cl)c1C(=O)OCCC
not listed: [3] | [5] | [7] | [9] | [10] | [14]
inactive: all other assays above

O[C@@H](CNC[C@H](O)[C@H]1CCc2cc(F)ccc2O1)[C@@H]1CCc2cc(F)ccc2O1
active: [14] 21.3 µM | [5] 23.7 µM | [9] 19 µM | [13] 29.8 µM
inactive: [1] | [2] | [15] | [6] | [7]

C[C@@H]1[C@H](O)[C@@H](C)/C=C/C=C\C=C\C=C\C=C\C=C\C=C\[C@H](O[C@@H]2O[C@H](C)[C@@H](O)[C@H](N)[C@@H]2O)C[C@@H]2O[C@](O)(C[C@@H](O)C[C@@H](O)[C@H](O)CC[C@@H](O)C[C@@H](O)CC(=O)O[C@H]1C)C[C@H](O)[C@H]2C(=O)O (stereo in doubt)
inactive: [14] | [1] | [2] | [15] | [4] | [6] | [8] | [10]
active: [13] 61.1 µM

CC(C)C(O)C(C)(C)CO (centres undefined)
inactive: [14] | [1] | [2] | [15] | [6] | [9] | [12]
active: [5] 22.4 µM | [11] 5.01 µM | [13] 0.631 µM
